The record followed here is PubChem BioAssay (Tox21).

Results filed as inconclusive are left out. Calls of active or inactive are those of the source. Unless noted, calls come from the whole dose curve.

A short description of assay [1]: qHTS assay to identify small molecule agonists of the sonic hedgehog signaling (Shh) pathway (AID 1259368).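 Note: NIH/3T3-derived 3T3Gli1-Luc cells carrying a stable Gli1-driven firefly luciferase reporter; series mostly up to about 92 µM; nearly all actives have a fitted effect of over 15% in size.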 The essentials: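 Quantitative high-throughput format using a Gli1-driven firefly luciferase reporter line derived from NIH/3T3 cells. After a 24 hr compound treatment at 37 C and 5% CO2, luminescence reported Gli1 response element activity.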
A short description of assay [2]: qHTS assay to identify small molecule antagonists of the sonic hedgehog signaling (Shh) pathway (AID 1259369). Note: nearly all actives have a fitted effect of over 45% in size. Note: potency is the fitted concentration of half-maximal effect. Put shortly: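 Stable Gli1-Luc reporter NIH/3T3 clone; quantitative HTS in stimulated mode with conditioned medium. Luminescence measured after 24hr compound treatment at 37 C.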
For orientation: In qHTS, concentration-response curves come from the screen itself.

The target of assay [3] is Estrogen receptor beta (Homo sapiens) (UniProt Q92731). Description: qHTS assay to identify small molecule agonists of the estrogen receptor beta (ER-beta) signaling pathway (AID 1259377; active = well fitted activation curve with a large enough effect in the signal ratio in the repeat runs, not every such curve was filed as active; the % refers to the signal ratio). The essentials: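 qHTS in ER-beta-UAS-bla HEK293T cells: 6 hr settling, then 16 hr compound at 37C, then LiveBLAzer substrate 2 h at RT before fluorescence reading.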
Sequence of Estrogen receptor beta (Homo sapiens) (Q92731 whole entry, looked up): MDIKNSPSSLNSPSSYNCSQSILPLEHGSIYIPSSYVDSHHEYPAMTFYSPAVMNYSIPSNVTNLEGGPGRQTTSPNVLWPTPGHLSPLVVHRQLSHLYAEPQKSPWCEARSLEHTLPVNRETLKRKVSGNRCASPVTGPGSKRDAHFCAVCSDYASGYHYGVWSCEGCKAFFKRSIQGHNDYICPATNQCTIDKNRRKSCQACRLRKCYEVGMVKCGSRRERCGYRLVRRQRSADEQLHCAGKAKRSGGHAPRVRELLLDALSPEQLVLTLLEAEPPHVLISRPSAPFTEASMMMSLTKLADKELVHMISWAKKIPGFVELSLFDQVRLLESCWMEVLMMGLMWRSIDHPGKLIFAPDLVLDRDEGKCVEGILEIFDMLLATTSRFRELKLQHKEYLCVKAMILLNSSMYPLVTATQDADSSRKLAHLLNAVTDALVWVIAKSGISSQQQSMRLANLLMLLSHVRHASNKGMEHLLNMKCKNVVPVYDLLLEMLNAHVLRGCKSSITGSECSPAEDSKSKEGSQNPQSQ
Assay [4] in a line: qHTS assay to identify small molecule agonists of the androgen receptor (AR) signaling pathway in the presence of an antagonist - cell viability counter screen (AID 1259379; active = well fitted curve in the direction sought with a large enough effect in the repeat runs; an effect the other way counts as inactive or inconclusive; note: nearly all actives have a fitted effect of over 25% in size; note: potency is the fitted concentration of half-maximal effect). Put shortly:
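Nilutamide-containing (3.0uM final) MDA-kb2 cultures, 3,000 cells/well, were treated with compounds across 15 concentrations. After 16 hr at 37C with no CO2, cell viability was determined by CellTiter-Fluor fluorescence in the luciferase assay wells.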

A short description of assay [5]: qHTS assay to identify small molecule agonists of the estrogen receptor beta (ER-beta) signaling pathway - cell viability counter screen (AID 1259380; active = well fitted curve in the direction sought with a large enough effect in the repeat runs; an effect the other way counts as inactive or inconclusive; note: nearly all actives have a fitted effect of over 30% in size). The essentials:
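Steps: plate ER-beta-UAS-bla HEK293T cells, rest 6 hr; add compounds in DMSO; incubate 16 hr at 37C, 5% CO2; add FRET substrate 2 hr; add CellTiter-Glo, wait 30 min at room temperature; read luminescence.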

Assay [6] is described as follows: qHTS assay to identify small molecule antagonists of the estrogen receptor beta (ER-beta) signaling pathway - cell viability counter screen (AID 1259382; active = well fitted curve in the direction sought with a large enough effect in the repeat runs; an effect the other way counts as inactive or inconclusive; note: nearly all actives have a fitted effect of over 55% in size; note: potency is the fitted concentration of half-maximal effect). The essentials: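 Viability is scored by CellTiter-Glo luminescence (30 min, room temperature) in ER-beta-UAS-bla HEK293T wells already read for reporter fluorescence. Compound exposure lasts 16 hr at 37C alongside 1nM 17-beta-estradiol in charcoal-stripped serum medium.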

The target in assay [7] is Estrogen receptor (Homo sapiens) (UniProt P03372). The experiment in a line: qHTS assay to identify small molecule agonists of the estrogen receptor alpha (ER-alpha) signaling pathway in the presence of an antagonist (AID 1259383). Note: top concentration of the series differs between compounds; nearly all actives have a fitted effect of over 15% in size. The essentials:
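Readout was ERE-driven luciferase luminescence in VM7Luc4E2 cells, which express full-length ER-alpha endogenously. Compounds were tested at 15 concentrations for 22hr alongside 10.0nM ICI-182,780 (final concentration).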

Assay [8] in a line: qHTS assay to identify small molecule agonists or antagonists of the thyroid stimulating hormone receptor (TSHR) signaling pathway - wild type cell line counter screen (AID 1259384). The essentials: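 Counter screen in untransfected Hek293: compounds (15-point titration, triplicate) plus phosphodiesterase inhibitor Ro20-1724 added after 18 h plating; 30 min RT. Intracellular cAMP via competitive d2/cryptate immunoassay, 1 h incubation.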

Assay [9] has as its target Estrogen receptor beta (Homo sapiens) (UniProt Q92731). Description: qHTS assay to identify small molecule antagonists of the estrogen receptor beta (ER-beta) signaling pathway (AID 1259378; active = well fitted inhibition curve with a large enough effect in the signal ratio in the repeat runs, not every such curve was filed as active; the % refers to the signal ratio; note: potency is the fitted concentration of half-maximal effect). The essentials:
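Antagonist mode: compounds added to beta-lactamase reporter HEK293T ER-beta-UAS cells stimulated with E2 (1nM final), 16 hr at 37C. LiveBLAzer B/G FRET substrate, 2 hours room temperature, fluorescence read-out.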

Assay [10] addresses Androgen receptor (Homo sapiens) (UniProt P10275). The experiment in a line: qHTS assay to identify small molecule agonists of the androgen receptor (AR) signaling pathway in the presence of an antagonist (AID 1259381). Note: nearly all actives have a fitted effect of over 15% in size. Put shortly:
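Reporter-gene luminescence from MDA-kb2 cells exposed 16hr at 37C (0% CO2) to 15-point compound titrations with 3.0uM final nilutamide as AR antagonist.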

Sequence of Estrogen receptor (Homo sapiens) (P03372 whole entry, looked up): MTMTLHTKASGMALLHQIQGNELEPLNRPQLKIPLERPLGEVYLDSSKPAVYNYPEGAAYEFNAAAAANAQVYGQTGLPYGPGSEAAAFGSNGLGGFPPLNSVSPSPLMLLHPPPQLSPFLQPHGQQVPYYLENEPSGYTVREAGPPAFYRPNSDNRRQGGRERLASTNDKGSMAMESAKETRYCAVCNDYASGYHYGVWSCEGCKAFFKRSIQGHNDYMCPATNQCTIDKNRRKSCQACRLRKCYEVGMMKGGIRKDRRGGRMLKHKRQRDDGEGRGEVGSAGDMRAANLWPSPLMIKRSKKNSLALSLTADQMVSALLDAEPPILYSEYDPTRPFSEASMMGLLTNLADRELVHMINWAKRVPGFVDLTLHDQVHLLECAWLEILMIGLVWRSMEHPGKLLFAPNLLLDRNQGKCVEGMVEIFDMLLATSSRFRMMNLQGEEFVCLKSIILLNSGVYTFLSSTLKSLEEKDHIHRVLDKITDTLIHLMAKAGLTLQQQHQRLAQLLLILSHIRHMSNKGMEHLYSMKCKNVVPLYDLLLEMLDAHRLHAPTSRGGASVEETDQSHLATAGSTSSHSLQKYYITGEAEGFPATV
Sequence of Androgen receptor (Homo sapiens) (P10275 whole entry, looked up): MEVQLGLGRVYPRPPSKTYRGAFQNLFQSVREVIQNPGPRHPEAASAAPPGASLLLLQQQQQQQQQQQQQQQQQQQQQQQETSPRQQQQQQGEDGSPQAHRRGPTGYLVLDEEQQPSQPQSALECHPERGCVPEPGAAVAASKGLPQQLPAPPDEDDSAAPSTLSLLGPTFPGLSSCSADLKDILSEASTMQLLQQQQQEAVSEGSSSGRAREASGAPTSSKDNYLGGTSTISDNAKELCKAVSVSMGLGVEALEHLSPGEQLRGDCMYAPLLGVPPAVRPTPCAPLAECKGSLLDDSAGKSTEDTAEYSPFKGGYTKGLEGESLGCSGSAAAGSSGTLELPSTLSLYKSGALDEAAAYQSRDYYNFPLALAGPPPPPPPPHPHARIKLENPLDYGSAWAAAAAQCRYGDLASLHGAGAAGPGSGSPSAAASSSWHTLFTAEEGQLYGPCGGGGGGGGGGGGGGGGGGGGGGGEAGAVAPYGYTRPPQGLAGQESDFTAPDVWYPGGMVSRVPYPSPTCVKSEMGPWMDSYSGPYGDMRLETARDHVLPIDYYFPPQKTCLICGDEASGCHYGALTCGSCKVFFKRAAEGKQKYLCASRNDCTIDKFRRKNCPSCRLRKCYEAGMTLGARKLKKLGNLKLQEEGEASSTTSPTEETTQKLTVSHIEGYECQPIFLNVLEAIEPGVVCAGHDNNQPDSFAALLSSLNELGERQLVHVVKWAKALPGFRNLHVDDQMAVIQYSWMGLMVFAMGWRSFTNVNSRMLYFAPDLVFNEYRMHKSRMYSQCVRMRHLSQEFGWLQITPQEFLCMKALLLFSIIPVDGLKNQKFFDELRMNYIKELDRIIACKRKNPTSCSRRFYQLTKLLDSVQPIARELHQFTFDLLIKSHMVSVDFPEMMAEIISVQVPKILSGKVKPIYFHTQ

As for `O=C1NCCN1`, the Potency entry in assay [1], in assay [2], in assay [3], in assay [4], in assay [5] and in assay [6] was “inactive” throughout. Further, the Potency result in assay [7] was “inactive”. For the same compound, the compound was called inactive in [8].
In the case of `Cc1nc2ccccc2s1`, the Potency entry in [1], in assay [2], in assay [3], in assay [9], in assay [4] and in [5] was “inactive” each time. For the same compound, the Potency result in assay [6] and in assay [7] was “inactive” in each case.
For the compound `CCC(=O)OC/C=C/c1ccccc1`, the Potency entry in assay [1], in assay [2], in assay [3], in assay [9], in [4] and in assay [5] was “inactive” throughout. In addition, the Potency entry in [6] and in assay [7] was “inactive” in each case.
Regarding `O=C(CCCCCCCCC#CI)Oc1ccccc1`, the Potency result in assay [1], in assay [2], in assay [3], in assay [4], in [5] and in [10] was “inactive” in each case. In addition, the Potency entry in [6] was “inactive”. The call in assay [8] was inactive.
Regarding `Cc1cc(C(=C2C=CC(=Nc3ccc(S(=O)(=O)O)cc3S(=O)(=O)O)C=C2)c2ccc(Nc3ccc(S(=O)(=O)O)cc3)cc2)ccc1N`, the Potency entry in assay [1], in assay [2], in assay [3], in assay [9], in assay [4] and in assay [5] was “inactive” in each case. Also, the Potency entry in [6] and in [7] was “inactive” throughout.
`CC(=N\O)/C(C)=N/O`: the Potency entry in assay [1], in assay [2], in [3], in assay [4], in assay [5] and in [6] was “inactive” each time.
Consider `C=CC(=C)CCCC(C)(C)OC(C)=O`, for which the Potency entry in [1], in assay [2], in assay [3], in [9], in assay [4] and in assay [5] was “inactive” in each case. Moreover, the Potency entry in [10] and in assay [6] was “inactive” each time. The compound was called inactive in assay [8].
As to `CNCCCC1c2ccccc2C=Cc2ccccc21`, the Potency result in [1], in assay [3] and in [7] was “inactive” throughout. Also, the Potency in [2] was 9.44 µM (active); in assay [9], 11.9 µM (active); in [6], 18.8 µM (active). Besides, in assay [8], the outcome was inactive.
`CCOC(=O)OCC`: the Potency entry in assay [1], in assay [2], in assay [3], in assay [4], in assay [5] and in [6] was “inactive” throughout. Besides, the Potency entry in assay [7] is “inactive”. In assay [8], the compound was called inactive.
Consider `COC(=O)Nc1nc2ccc(C(=O)c3cccs3)cc2[nH]1`, for which the Potency result in assay [1], in [3], in [9], in [4], in assay [5] and in assay [6] was “inactive” throughout. In addition, the Potency in [2] is 0.335 µM (active). Also, in [8], the result was inactive.
With `CCC(C)=O`, the Potency entry in [1], in assay [2], in assay [3], in assay [9], in assay [4] and in assay [5] was “inactive” throughout. Also, the Potency entry in [6] was “inactive”.
As for `CCCOC(=O)c1ccc(C(=O)OCCC)nc1`, the Potency entry in assay [1], in assay [2], in assay [3], in assay [9], in assay [4] and in [5] was “inactive” throughout. Also, the Potency entry in assay [10], in assay [6] and in assay [7] was “inactive” each time.
`CCC(C(=O)OCCOCCN(CC)CC)c1ccccc1` (stereo unspecified): the Potency result in assay [1], in assay [2], in assay [3], in [4], in [5] and in [6] was “inactive” each time. The Potency result in assay [7] was “inactive”.
With `CCCCC(CC)C(=O)OCCOCCOCCOCCOC(=O)C(CC)CCCC` (stereo unspecified), the Potency result in assay [1], in assay [2], in assay [3], in [9], in assay [4] and in [6] was “inactive” each time. In addition, the Potency result in assay [7] is “inactive”.
With `O=C(O)c1snc(Cl)c1Cl`, the Potency result in [1], in [2], in [3], in assay [9], in assay [4] and in [5] was “inactive” in each case. Moreover, in [6], the Potency result was “inactive”. The outcome in assay [8] was inactive.
Take `COCCOC`: the Potency entry in assay [1], in assay [9] and in assay [6] was “inactive” throughout. Moreover, the Potency in assay [2] is 4.13 µM (active). The compound was called inactive in assay [8].
Regarding `CCCCN(CCCC)C(=S)SSC(=S)N(CCCC)CCCC`, the Potency entry in assay [1], in [3], in assay [5] and in assay [7] was “inactive” in each case. For the same compound, the Potency in assay [2] was 1.91 µM (active). For the same compound, the result in [8] was inactive.
Turning to `CC(CCc1ccc2c(c1)OCO2)NN` (stereo unspecified), the Potency entry in assay [1], in [2], in [3], in assay [4], in [6] and in assay [7] was “inactive” throughout. Further, the compound was called inactive in assay [8].
Take `CCC(Cc1ccccc1)(C(=O)c1ccc(N2CCOCC2)cc1)N(C)C` (stereo unspecified): the Potency result in assay [1], in assay [9], in assay [6] and in assay [7] was “inactive” in each case. Also, the Potency in assay [2] was 19.3 µM (active). Moreover, the compound was called inactive in assay [8].
For `Cc1cc2nc3ccc(=[N+](C)C)cc-3sc2cc1N`, the Potency entry in assay [1], in [3], in [10] and in assay [7] was “inactive” in each case. Besides, the Potency is 2.66 µM (active) in assay [2] and 3.76 µM (active) in assay [4].
Regarding `CO/N=C1\CN(c2nc3c(cc2F)c(=O)c(C(=O)O)cn3C2CC2)CC1CN` (stereo unspecified), the Potency entry in [1], in [2], in assay [3], in assay [4], in assay [6] and in assay [7] was “inactive” in each case. In addition, the outcome in assay [8] was inactive.
With `c1cnc2c(n1)CCCC2`, the Potency result in [1], in assay [2], in [4], in assay [5], in [10] and in assay [6] was “inactive” each time. For the same compound, the call in [8] was inactive.
With `C/C(=N/NC(=O)c1ccncc1)C(=O)O`, the Potency result in [1], in [2], in assay [4], in assay [5], in [10] and in [6] was “inactive” in each case. In assay [7], the Potency entry is “inactive”. Besides, the compound was called inactive in [8].
In the case of `Cc1cc(O)c2c(O)c3c(O)cccc3cc2c1`, the Potency entry in [1], in assay [2], in [3], in assay [5], in assay [10] and in [6] was “inactive” throughout. In assay [8], the call was inactive.
With `CCc1nn(CCCN2CCN(c3cccc(Cl)c3)CC2)c(=O)n1CCOc1ccccc1`, the Potency result in assay [1], in assay [3] and in assay [7] was “inactive” in each case. The Potency in [2] is 15 µM (active); in assay [4], 29.8 µM (active). Moreover, the compound was classed as inactive in assay [8].
Turning to `Cc1c(C(=O)NN2CCCCC2)nn(-c2ccc(Cl)cc2Cl)c1-c1ccc(Cl)cc1`, the Potency entry in [1], in assay [2], in assay [3], in assay [4], in assay [10] and in assay [6] was “inactive” throughout. In addition, the Potency entry in [7] was “inactive”. For the same compound, the compound was called inactive in assay [8].
As to `Cc1ccnc2ccccc12`, the Potency entry in assay [1], in [9], in assay [4], in [5], in assay [6] and in assay [7] was “inactive” throughout. Also, the Potency in assay [2] is 48.4 µM (active).
